Common to all, as to format: functional
The target in test [1] is Solute carrier family 2, facilitated glucose transporter member 1 (Homo sapiens) (UniProt P11166). In words: ST_JUDE_LEISH: Cytotoxicity at 2uM final concentration against transgenic Leishmania Mexicana promastigotes LmGLUT1 that are glucose transport deficient and complemented with the human glucose transporter GLUT1. Activity is measured by DNA content using SYBR green in vitro.

For test [2], the target named is Hexose transporter 1 (Plasmodium falciparum) (UniProt O97467). In words: ST_JUDE_LEISH: Cytotoxicity at 2uM final concentration against transgenic Leishmania Mexicana promastigotes LmPfHT that are glucose transport deficient and complemented with the Plasmodium falciparum hexose transporter. Activity is measured by DNA content using SYBR green in vitro.
Test [3] deals with Glucose transporter (Leishmania mexicana) (UniProt O61059). In words: ST_JUDE_LEISH: Cytotoxicity at 2uM final concentration against transgenic Leishmania Mexicana promastigotes LmGT2 that are glucose transport deficient and complemented with the L. Mexicana glucose transporter 2. Activity is measured by DNA content using SYBR green in vitro.

Solute carrier family 2, facilitated glucose transporter member 1 (Homo sapiens), sequence (P11166 whole entry): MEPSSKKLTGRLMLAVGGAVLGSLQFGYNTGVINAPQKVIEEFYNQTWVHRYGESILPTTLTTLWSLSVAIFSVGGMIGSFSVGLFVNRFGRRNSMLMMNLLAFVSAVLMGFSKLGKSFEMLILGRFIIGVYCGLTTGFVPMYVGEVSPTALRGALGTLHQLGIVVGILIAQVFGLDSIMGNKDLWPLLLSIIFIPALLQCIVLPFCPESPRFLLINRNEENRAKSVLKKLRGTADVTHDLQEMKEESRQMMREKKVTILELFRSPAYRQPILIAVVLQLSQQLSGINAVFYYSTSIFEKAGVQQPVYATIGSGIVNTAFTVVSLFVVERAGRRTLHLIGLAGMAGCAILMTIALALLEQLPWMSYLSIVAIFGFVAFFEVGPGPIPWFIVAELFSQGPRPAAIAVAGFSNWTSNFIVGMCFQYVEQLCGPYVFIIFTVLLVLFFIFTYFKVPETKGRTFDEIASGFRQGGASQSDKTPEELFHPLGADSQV

As for `Cc1cc(C)c2ncc(C(=O)O)c(O)c2c1`, the inhibition in test [1] worked out at 2.75%; in test [2], 3.7%; in test [3] it was 3.9%.

For the compound `FC(F)(F)c1ccc2[nH]c(-c3ccc(-c4cccc(CNCC5CCCO5)c4)cc3)nc2c1` (centres undefined), the inhibition turned out to be 3.87% in test [1], 2.83% in test [2] and 2.68% in test [3].

For `COc1ccc2ncc(F)c(NC(=O)C3CCC(NCc4cc5c(F)cccc5[nH]4)CC3)c2n1` (centres undefined), the results for the inhibition in test [1], in test [2] and in test [3] were 77.5%, 80.8% and 77.4%, respectively.

Take `O=C(NCCCCN1CCC(c2c[nH]c3ccccc23)CC1)c1sc(-c2ccc(C(F)(F)F)cc2)nc1CO`: the values for the inhibition in test [1], in test [2] and in test [3] were 7.38%, 8.88% and 5.81%, respectively.

As for `CN1CCC(NCc2cccc(-c3ccc(S(=O)(=O)NCCN4CCCC4)c(F)c3)c2)CC1`, the inhibition was -1.49% in test [1], -0.62% in test [2] and -0.34% in test [3].

Regarding `CCn1c(-c2nonc2N)nc2c(-c3cccc(NC(=O)Nc4ccccc4OC)c3)ncc(OCCCN)c21`, the inhibition in test [1] came out at 2.94%; in test [2], 3.41%; in test [3], 3.42%.

Regarding `COc1cc(N)c(Cl)cc1C(=O)NC1CCC(NCC2CCCCC2)CC1` (centres undefined), the inhibition is 2% in test [1], 1.99% in test [2] and 1.15% in test [3].

Take `COc1ccc2ncc(C)c(CCN3CCC(NCc4ccc5c(n4)NC(=O)CS5)CC3)c2c1`: the inhibition in test [1] was 8.73%; in test [2], 6.68%; in test [3], 6.71%.

For the compound `CO/C(=C\C=C\c1cc2cc(Cl)c(Cl)cc2[nH]1)C(=O)NCCN1CCCCC1`, the inhibition in test [1] was 0.85%; in test [2], 1.14%; in test [3], 0.35%.

For `CCc1cc(-c2onc(C(F)(F)F)c2-c2ccccc2)c(O)cc1OC`, the inhibition is 3.95% in test [1], 3.34% in test [2] and 7.43% in test [3].

Turning to `Cc1ccc(NC(=N)Nc2ncccc2OCc2c(F)cccc2Cl)cc1`, the results for the inhibition in test [1], in test [2] and in test [3] were 7.2%, 7.97% and 5.56%, respectively.

With `CO/C(=C\C=C\c1cc2cc(Cl)c(Cl)cc2[nH]1)C(=O)NCCCN1CCCC[C@@H]1C`, the inhibition in test [1] was 3.54%; in test [2], 2.51%; in test [3], -0.72%.

As for `CCc1cc(Br)c2c(c1)C(NCCCNc1cc(=O)c3ccccc3[nH]1)CCN2` (centres undefined), the values for the inhibition in test [1], in test [2] and in test [3] were 3.82%, 2.76% and 5.63%, respectively.

For `Cc1nc2nc(N)nc(N)c2c(C)c1Cc1ccc(O)cc1`, the inhibition in test [1] is -0.09%; in test [2], -2.78%; in test [3] it was 4.5%.

Regarding `CCCN1CCCN(Cc2cccc(NC(=O)c3ccc(-c4ccccc4)cc3)c2)CC1`, the figures for the inhibition in test [1], in test [2] and in test [3] were 0.74%, 0.03% and -5.12%, respectively.

Regarding `CCOc1ccc(-c2nonc2NC(=O)c2ccco2)cc1OCC`, the inhibition in test [1] is 1.01%; in test [2], -0.52%; in test [3] it was 0.72%.

For `O=C(Nc1ccc(Cl)cc1)c1ccc(CN2CCCN(Cc3cccc(Cl)c3)CC2)cc1`, the inhibition in test [1] was -0.65%; in test [2], -1.08%; in test [3], -0.52%.

For the compound `Cc1sc(C)c(CNCCCNc2cc(=O)c3ccccc3[nH]2)c1Br`, the results for the inhibition in test [1], in test [2] and in test [3] were 2.08%, 2% and -3.4%, respectively.

Turning to `COc1cc(NC(=O)N2CCOC(CCN3CCC4(CCc5ccccc54)CC3)(c3ccc(Cl)c(Cl)c3)C2)cc(OC)c1` (centres undefined), the inhibition in test [1] turned out to be 3.64%; in test [2], 1.66%; in test [3] it was 1.53%.

Regarding `CN(C)CCOc1ccc(-c2cc(-c3ccc(Cl)c(O)c3)c(-c3ccncc3)[nH]2)cc1`, the figures for the inhibition in test [1], in test [2] and in test [3] were -0.18%, -0.32% and 0.48%, respectively.

With `CC(C)(C)c1ccc(CN2CCCCC(NC(=O)c3cc(-c4cccc(F)c4)cs3)C2)cc1` (centres undefined), the inhibition was -2.41% in test [1], -3.63% in test [2] and -0.11% in test [3].

For the compound `NCC1CCCN1Cc1cccc(-c2cccc(-c3nc4cc(F)ccc4[nH]3)c2)c1` (centres undefined), the inhibition in test [1] amounted to 0.19%; in test [2], 0.88%; in test [3] it was 1.02%.

Take `OCCCCCCNc1nc(NCc2ccccc2-c2ccc(C(F)(F)F)cc2)nc(N2CCNCC2)n1`: the inhibition is 1.31% in test [1], -1.2% in test [2] and 0.81% in test [3].

On to `Fc1ccc2cc(C=Cc3ccncc3)[nH]c2c1`, for which the inhibition is 2.24% in test [1], 4.09% in test [2] and 0.56% in test [3].

`Cc1cc2nc(-c3ccc(C(=O)NCc4ccc(Cl)c(Cl)c4)cc3)[nH]c2cc1C`: the inhibition in test [1] was found to be 4.77%; in test [2] it was 4.64%; in test [3] it was 2.9%.

As for `CN1CCN(CCCN(Cc2csc(-c3ccc(CNCc4ccccc4)cc3)n2)S(=O)(=O)c2ccccc2Cl)CC1`, the figures for the inhibition in test [1], in test [2] and in test [3] were 1.75%, 0.37% and 2.9%, respectively.

With `O=C(Nc1cccc(-c2csc(-c3ccccc3)n2)c1)c1cccs1`, the inhibition was determined as 2.64% in test [1], 2.57% in test [2] and 0.7% in test [3].

For `CC1(C)CN2CCCC2c2cc(NC(=O)/C=C/c3ccccc3Cl)ccc21` (centres undefined), the inhibition in test [1] came out at 3.26%; in test [2] it was 2.04%; in test [3], 0.94%.

As to `O=C(Nc1ccc(CN2CCOCC2)cc1)c1ccc(-c2cc(Cl)ccc2Cl)o1`, the values for the inhibition in test [1], in test [2] and in test [3] were 11%, 8.63% and 7.99%, respectively.

As to `CC(C)(C)C(Cn1ccnc1)NCc1c[nH]nc1-c1ccc(-c2ccccc2)cc1` (centres undefined), the inhibition in test [1] worked out at 11.2%; in test [2] it was 16.9%; in test [3], 11.5%.

For `CC(C)C[C@H](NC(=O)c1ccc(OCCN2CCOCC2)cc1)C(=O)N[C@H](/C=N/N1CCN(C)C1=O)CCc1ccccc1`, the inhibition in test [1] is 3.09%; in test [2], 5.16%; in test [3], 3.85%.

For the compound `Cc1cc(N)nc2ccc(-c3ccc(CN)cc3)cc12`, the inhibition is 9.09% in test [1], 6.77% in test [2] and 4.15% in test [3].

Turning to `COc1ccc2nccc([C@@H](O)CN3CCC(NCc4cc5cccc(OCc6ccccc6)c5[nH]4)CC3)c2c1`, the values for the inhibition in test [1], in test [2] and in test [3] were 1.7%, 0.05% and 2.01%, respectively.

In the case of `C[C@@H](CNc1ccnc(Nc2ccc3[nH]c(=O)[nH]c3c2)n1)c1ccccc1`, the inhibition in test [1] was -3.02%; in test [2], -0.02%; in test [3] it was -0.41%.

For the compound `O=C(Nc1cc(C(F)(F)F)cc(C(F)(F)F)c1)N1CCC(CCN2CCC(c3c[nH]c4ccccc34)CC2)CC1`, the inhibition in test [1] was 5.87%; in test [2], 4.12%; in test [3], 4.71%.

In the case of `O=C(CNC1=NCCN1)Nc1ccc(NC(=O)Nc2ccc(NC(=O)CNC3=NCCN3)cc2)cc1`, the inhibition in test [1] came to 3.51%; in test [2], 4.85%; in test [3] it was 0.21%.

Consider `CC(C)CCN1CCCN(Cc2ccc(C(=O)Nc3ccc(C(C)(C)C)cc3)cc2)CC1`, for which the results for the inhibition in test [1], in test [2] and in test [3] were 2.66%, 1.37% and 1.41%, respectively.

Turning to `CN(C)CCCNC(=O)c1ccccc1Sc1ccccc1C#N`, the inhibition in test [1] came to 0.79%; in test [2], 1.43%; in test [3] it was 1.54%.

As to `COc1ccc2nccc(N3CCC(NCc4ccc5c(n4)NC(=O)CS5)CC3)c2n1`, the inhibition in test [1] was 0.15%; in test [2], -0.14%; in test [3], 2.01%.

As to `COc1ccc2nc(C)cc(N/N=C/c3ccc([N+](=O)[O-])o3)c2c1`, the inhibition in test [1] was determined as 3.7%; in test [2] it was 6.04%; in test [3], 0.72%.

Consider `Oc1ccc2[nH]c(-c3cccc(F)c3)nc2c1CN1CCC(N2CCCC2)CC1`, for which the inhibition in test [1] was 3.47%; in test [2], 3.65%; in test [3] it was 4.9%.

On to `Cc1cc(OCCCN2CCN(CCN3CCOCC3)CC2)ccc1NC(=O)COc1ccc(Cl)cc1C(=O)c1cc(Cl)cc(C#N)c1`, for which the inhibition in test [1] was found to be 2.6%; in test [2], 0.79%; in test [3], 2.48%.

As to `CN(Cc1cc(C(F)(F)F)cc(C(F)(F)F)c1)C(=O)C(Cc1ccc(F)cc1)C1CCCNC1` (centres undefined), the inhibition was 6.71% in test [1], 4.23% in test [2] and 6.9% in test [3].

For `OCCN1CCN(Cc2ccc(-c3cccc(-c4nc5cc(C(F)(F)F)ccc5[nH]4)c3)cc2)CC1`, the inhibition in test [1] worked out at 7.65%; in test [2], 7.08%; in test [3], 7.33%.

Turning to `CCN(CC)CCCN(CCCN(CC)CC)c1cc(C)nc(Nc2ccc(Cl)cc2)n1`, the inhibition in test [1] was 2.61%; in test [2], 0.88%; in test [3], 0.26%.

Take `Cc1cccc2nc(-c3ccc(-c4ccc(CNCC5CCCO5)cc4)cc3)[nH]c12` (centres undefined): the figures for the inhibition in test [1], in test [2] and in test [3] were 16.3%, 14.9% and 6.42%, respectively.

On to `O=c1cc(NCCCNCc2ccc(C(F)(F)F)s2)[nH]c2ccccc12`, for which the inhibition in test [1] was -0.41%; in test [2] it was 0.6%; in test [3] it was 0.9%.

`CC(C)(CNC(=O)[C@H]1CCCCN1)c1nc(-c2ccc(Cl)c(O)c2)c(-c2ccncc2)[nH]1`: the inhibition in test [1] turned out to be 5.66%; in test [2], 4.64%; in test [3] it was 6.24%.

The term inhibition denotes the drop in the measured response relative to a control, in per cent.
